Experiment [1] relates to Wnt5a (protein binding on small-molecule microarray). The experiment can be described thus: Wnt5a binders on small-molecule microarray, primary screen, biophysical, 635/667 nm fluorescence (AID 1142).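 Also: fluorescence read at 667 nm with signal to noise per printed feature.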 Conditions: 635 nm fluorescence, higher = more signal.
Experiment [2] can be described thus: cell viability in Huh7 cells, primary screen, cytotoxicity control for HCV replication inhibitor project, CellTiter-Glo luminescence, basal, 48 h (AID 1143).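 Also: Huh7 hepatoma cells carrying a hepatitis C replication reporter with no stimulus; test concentration not given here.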 The settings on record: Huh7 HCV replicon, higher = more signal, called active from +8 up or from −8 down. A general note: Cellular ATP, detected with luciferase, serves as a proxy for viable cell number.
A short description of experiment [3]: P. aeruginosa biofilm formation inhibitors, primary screen, PAO1 strain, BacTiter-Glo luminescence, LB-PBS (AID 1144). Conditions: 12 h, higher = more signal.
Experiment [4] is described as follows: CREB reporter modulators without forskolin, primary screen, cell-based, PC12, CRE-LacZ reporter, unstimulated (AID 1145). Conditions: no forskolin, luminescence, 4.5 h, higher = more signal, called active from +8 up or from −8 down.
Experiment [5] can be described thus: CREB reporter modulators under forskolin, primary screen, cell-based, PC12, CRE-LacZ reporter, forskolin-stimulated (AID 1146).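 Also: PC12 cells with 6xCRE LacZ reporter stimulated by forskolin 10 µM; beta-galactosidase reporter signal reflecting CREB driven transcription.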 Conditions: luminescence, 4.5 h, higher = more signal, called active from +8 up or from −8 down.
In experiment [6] the target is Streptavidin (Streptomyces avidinii) (UniProt P22629). The experiment is described as follows: streptavidin binders on small-molecule microarray, primary screen, artefact control for SMM compound annotation, biophysical, 635/667 nm fluorescence (AID 1147).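 Also: signal reflects streptavidin binding to arrayed compounds as a control protein.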 The settings on record: streptavidin binding, higher = more signal.
Streptavidin (Streptomyces avidinii), sequence (P22629 whole entry, looked up): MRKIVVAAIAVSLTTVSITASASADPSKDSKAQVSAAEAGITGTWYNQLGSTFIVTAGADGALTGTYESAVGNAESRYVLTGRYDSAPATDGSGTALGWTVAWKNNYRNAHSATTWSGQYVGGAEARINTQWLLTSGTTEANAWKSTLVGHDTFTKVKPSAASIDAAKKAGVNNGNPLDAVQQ
Experiment [7] in a line: small-molecule binders of probe aInhba, primary screen, biochemical, small-molecule microarray, 635/667 nm fluorescence (AID 1148).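 Also: score merges 667nm spot fluorescence with signal-to-noise for antibody binding to printed compounds.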 Conditions: higher = more signal.
For experiment [8], the target named is Torsin-1A (Homo sapiens) (UniProt O14656). The experiment is described as follows: torsin A binders from cell lysate, primary screen, small-molecule microarray, wild-type, 635/667 nm (AID 1149). Conditions: COS7 hTOR1A-WT lysate, 635 nm fluorescence, higher = more signal.
Torsin-1A (Homo sapiens), sequence (O14656 whole entry, looked up): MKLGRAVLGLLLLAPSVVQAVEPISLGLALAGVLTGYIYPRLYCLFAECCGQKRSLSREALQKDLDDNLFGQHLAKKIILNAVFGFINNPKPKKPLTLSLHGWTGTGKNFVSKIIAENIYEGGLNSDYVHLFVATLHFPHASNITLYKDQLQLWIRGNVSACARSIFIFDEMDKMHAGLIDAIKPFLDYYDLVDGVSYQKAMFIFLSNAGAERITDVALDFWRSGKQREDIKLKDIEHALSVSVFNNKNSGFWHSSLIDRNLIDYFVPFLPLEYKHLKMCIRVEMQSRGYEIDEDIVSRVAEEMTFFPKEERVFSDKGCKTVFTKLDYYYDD
The target is the same in experiment [9]. The experiment can be described thus: small-molecule binders of mutant TOR1A in lysate, primary screen, cell lysate, small-molecule microarray, COS7 lysate, 635/667 nm fluorescence (AID 1150).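 Also: score pools 667 nm emission and signal to noise measuring lysate protein binding.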 The settings on record: COS7 hTOR1A mutant lysate, 635 nm fluorescence, higher = more signal.
Experiment [10] relates to Sonic hedgehog protein (Shh). The experiment can be described thus: small-molecule binders of Shh protein, primary screen, biochemical, small-molecule microarray, 635/667 nm fluorescence (AID 1151).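 Also: Shh protein binding to compounds spotted on small-molecule microarray slides; score combines spot fluorescence intensity with signal-to-noise across triplicate slides.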 The settings on record: small-molecule microarray binding, 635 nm fluorescence; higher = more signal.
Experiment [11] can be described thus: E. coli DRC41 culture turbidity changes, primary screen, E. coli filamentation inducer project, strain DRC41, OD650, 48 h (AID 1152).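 Also: E. coli MC1000 strain DRC41 lacking acrAB efflux pump and sulA.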 The settings on record: E. coli DRC41 (acrAB sulA), higher = more signal, called active from +8 up or from −8 down.
Experiment [12] can be described thus: small-molecule binders of probe aLefty1, primary screen, biochemical, small-molecule microarray, 635/667 nm fluorescence (AID 1153).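 Also: score merges spot fluorescence with signal-to-noise ratio from the scanned slide images.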 The settings on record: higher = more signal.
Experiment [13] in a line: PSAC antagonists in infected red cells, primary screen, cell-based, P. falciparum Indochina, OD700, 1 h (AID 1154). Conditions: P. falciparum Indochina infected RBC osmotic lysis, higher = more signal, called active from +8 up or from −8 down.
The nature of experiment [14]: PSAC antagonists in infected red cells, primary screen, cell-based, P. falciparum Indochina, OD700, 2 h (AID 1155).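 Also: lysis reports solute entry through the parasite surface anion channel PSAC; channel blockers reduce lysis of infected cells.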 The settings on record: P. falciparum Indochina infected erythrocytes, osmotic lysis OD700; higher = more signal, called active from +8 up or from −8 down.
Experiment [15] can be described thus: osmotic lysis modulators in infected erythrocytes, primary screen, PSAC antagonist project, cell-based, P. falciparum Indochina, OD700, 3 h (AID 1156). Conditions: higher = more signal, called active from +8 up or from −8 down.
Experiment [16] can be described thus: PSAC antagonists in infected red cells, primary screen, cell-based, P. falciparum Indochina, OD700, 18 h (AID 1157). The settings on record: P. falciparum Indochina infected erythrocytes, osmotic lysis OD700, 18 h; higher = more signal, called active from +8 up or from −8 down.
Experiment [17] in a line: modulators of S6 phosphorylation in cells, primary screen, cell-based, A549, cytoblot, luminescence, serum-stimulated (AID 1158).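 Also: serum-stimulated A549 lung adenocarcinoma cells; signal is phosphorylated S6 detected by cytoblot immunostaining with HRP secondary.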 Conditions: A549 phospho-S6 cytoblot, 5 h, higher = more signal.
Experiment [18] deals with NADPH oxidase 2 (Homo sapiens) (UniProt P04839). The experiment is described as follows: NOX2-dependent H2O2 signal modulators, primary screen, NOX inhibitor project, cell-based, HEK293-NOX2, PMA-stimulated, Amplex Red fluorescence (AID 1159). Also: test concentration not given here. Conditions: 45 min, higher = more signal, called active from +8 up or from −8 down.
NADPH oxidase 2 (Homo sapiens), sequence (P04839 whole entry, looked up): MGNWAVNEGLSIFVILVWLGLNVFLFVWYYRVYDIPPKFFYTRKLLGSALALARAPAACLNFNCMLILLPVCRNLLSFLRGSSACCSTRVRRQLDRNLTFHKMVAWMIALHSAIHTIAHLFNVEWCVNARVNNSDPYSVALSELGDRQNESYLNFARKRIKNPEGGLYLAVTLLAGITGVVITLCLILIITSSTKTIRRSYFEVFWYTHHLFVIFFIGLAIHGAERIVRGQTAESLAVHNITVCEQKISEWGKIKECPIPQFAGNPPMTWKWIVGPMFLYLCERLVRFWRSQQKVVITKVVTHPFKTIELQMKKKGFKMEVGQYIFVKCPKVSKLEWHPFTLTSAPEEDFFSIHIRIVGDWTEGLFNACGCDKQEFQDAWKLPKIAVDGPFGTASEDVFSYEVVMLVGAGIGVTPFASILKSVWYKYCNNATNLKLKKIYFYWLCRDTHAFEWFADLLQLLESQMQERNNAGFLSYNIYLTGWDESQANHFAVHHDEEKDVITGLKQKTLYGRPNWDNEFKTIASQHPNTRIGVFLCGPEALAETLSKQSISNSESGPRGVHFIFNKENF
In experiment [19] the target is NADPH oxidase 4 (Homo sapiens) (UniProt Q9NPH5). The experiment can be described thus: NOX4-dependent H2O2 signal modulators, primary screen, NOX inhibitor project, cell-based, HEK293-NOX4, tetracycline-induced, Amplex Red fluorescence (AID 1160). The settings on record: 45 min, higher = more signal, called active from +8 up or from −8 down.
NADPH oxidase 4 (Homo sapiens), sequence (Q9NPH5 whole entry, looked up): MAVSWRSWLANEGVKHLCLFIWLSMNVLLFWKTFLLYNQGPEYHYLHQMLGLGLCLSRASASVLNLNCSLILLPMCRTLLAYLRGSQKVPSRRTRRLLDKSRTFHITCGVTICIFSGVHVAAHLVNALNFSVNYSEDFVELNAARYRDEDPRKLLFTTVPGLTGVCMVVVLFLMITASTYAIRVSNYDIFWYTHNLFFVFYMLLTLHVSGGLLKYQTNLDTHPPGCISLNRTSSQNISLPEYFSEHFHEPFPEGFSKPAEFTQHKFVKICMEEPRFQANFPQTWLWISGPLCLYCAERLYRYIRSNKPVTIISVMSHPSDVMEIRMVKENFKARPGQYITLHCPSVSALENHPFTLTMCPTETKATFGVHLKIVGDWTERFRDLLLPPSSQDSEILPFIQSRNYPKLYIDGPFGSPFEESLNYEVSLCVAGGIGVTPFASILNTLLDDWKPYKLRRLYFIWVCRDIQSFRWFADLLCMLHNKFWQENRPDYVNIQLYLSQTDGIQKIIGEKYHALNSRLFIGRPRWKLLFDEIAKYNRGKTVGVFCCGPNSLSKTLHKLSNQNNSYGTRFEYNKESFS
In experiment [20] the target is NADPH oxidase 5 (Homo sapiens) (UniProt Q96PH1). The experiment can be described thus: NOX5-dependent H2O2 signal modulators, primary screen, NOX inhibitor project, cell-based, HEK293-NOX5, Amplex Red fluorescence (AID 1161). Conditions: HEK293-NOX5, ionomycin, 45 min, higher = more signal.
NADPH oxidase 5 (Homo sapiens), sequence (Q96PH1 whole entry, looked up): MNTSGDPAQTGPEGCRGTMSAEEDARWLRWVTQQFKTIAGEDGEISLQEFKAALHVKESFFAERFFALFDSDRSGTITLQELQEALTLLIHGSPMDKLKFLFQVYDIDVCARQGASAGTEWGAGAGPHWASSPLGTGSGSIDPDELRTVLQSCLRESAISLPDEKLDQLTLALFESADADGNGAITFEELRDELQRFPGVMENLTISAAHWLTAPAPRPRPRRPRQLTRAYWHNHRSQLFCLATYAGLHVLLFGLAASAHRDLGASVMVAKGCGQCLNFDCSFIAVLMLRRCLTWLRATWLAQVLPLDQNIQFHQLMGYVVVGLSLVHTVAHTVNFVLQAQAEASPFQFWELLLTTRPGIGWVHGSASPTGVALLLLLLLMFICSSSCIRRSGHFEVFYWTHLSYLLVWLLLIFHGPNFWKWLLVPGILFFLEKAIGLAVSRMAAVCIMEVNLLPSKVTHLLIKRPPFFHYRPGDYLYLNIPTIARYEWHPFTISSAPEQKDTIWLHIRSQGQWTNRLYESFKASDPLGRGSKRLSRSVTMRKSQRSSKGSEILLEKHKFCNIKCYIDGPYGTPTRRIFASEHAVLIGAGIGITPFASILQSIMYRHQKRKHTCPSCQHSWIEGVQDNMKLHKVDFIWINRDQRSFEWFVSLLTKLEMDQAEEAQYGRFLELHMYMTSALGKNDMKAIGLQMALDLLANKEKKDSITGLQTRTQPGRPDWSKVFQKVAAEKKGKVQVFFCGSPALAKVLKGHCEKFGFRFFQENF

Active and inactive are the calls of the source. Unless noted, no rule for the calls is given here.

For `C=CCC(OC(C)=O)[C@@H]1[C@@H](N(Cc2cccc3ccccc23)C(=O)c2ccc(-c3ccccc3)cc2)c2cc(OCCCO)ccc2N1C(=O)c1ccc(-c2ccccc2)cc1` (stereo not given in full), the composite z-score in experiment [1] came to 0.09; in [6], 0.361; in [7], 0.114; in experiment [8], 0.162; in experiment [9], 0.0809; in experiment [10] it was 0.286. In [12], this molecule returned a composite z-score of -0.06. Also, the z-score in experiment [2] is 0.457 (inactive); in experiment [3], -0.1 (inactive); in [4] it was 0.367 (inactive); in experiment [5], 0.859 (inactive); in experiment [11], -0.883 (inactive); in experiment [13], 0.311 (inactive). The z-score in [14] was -1.06 (inactive); in [15], -0.942 (inactive); in experiment [16] it was -0.454 (inactive); in experiment [17], -0.0997; in experiment [18], 0.582 (inactive); in [19], 0.688 (inactive). The z-score in experiment [20] stood at 0.296.

For the molecule `CC(C)C[C@@H]1NC(=O)[C@@H]2C[C@H](C(=O)NCCCCCC[N+](C)(C)C)[C@H](c3cccc(OCCO)c3)N2C1=O`, the composite z-score in experiment [1] was -0.391; in [6], -0.665; in experiment [7], -0.128; in experiment [8] it was -0.153; in [9] it was 0.393; in experiment [10], 1.46. For the same molecule, the composite z-score in experiment [12] worked out at 0.22. The z-score in experiment [2] was -0.351 (inactive); in experiment [3] it was -0.226 (inactive); in experiment [4], -0.943 (inactive); in [5], -0.153 (inactive); in experiment [11], -0.407 (inactive); in experiment [13], 6.26 (inactive). For the same molecule, the z-score is 1.35 (inactive) in experiment [14]; -0.953 (inactive) in experiment [15]; 0.376 (inactive) in experiment [16]; -0.797 in [17]; 2.3 (inactive) in experiment [18]; 1.31 (inactive) in experiment [19]. The z-score in [20] came out at 2.51.

For the molecule `CN(C)CCCCCCNC(=O)[C@@H]1C[C@@H]2C(=O)N[C@@H](CCCCN)C(=O)N2[C@@H]1c1ccc(O)cc1`, the composite z-score in [1] was 1.95; in experiment [6], 2.97; in experiment [7], 1.93; in experiment [8] it was 3.46; in experiment [9], 3.21; in experiment [10] it was 1.88. In [12], this molecule gave a composite z-score of 3.1. Moreover, the z-score in experiment [2] was -1.9 (inactive); in experiment [3] it was -1.3 (inactive); in [4] it was -1.08 (inactive); in experiment [5], -0.643 (inactive); in experiment [11], 0.724 (inactive); in experiment [13] it was 0.983 (inactive). Also, the z-score in [14] is -0.111 (inactive); in [15], 2.87 (inactive); in experiment [16] it was -1.88 (inactive); in experiment [17] it was 1.32; in experiment [18], -0.0284 (inactive); in [19] it was 0.901 (inactive). Further, in experiment [20], the z-score came out at 1.13.

Regarding `CN1C(=O)C2C=CC(C(O)c3cc(C(F)(F)F)cc(C(F)(F)F)c3)N(Nc3ccccc3)C2C1=O` (stereo not given), the composite z-score in [1] was -0.253; in experiment [6], 0.0416; in experiment [7], -0.128; in experiment [8] it was -1.74; in experiment [9] it was 1.13; in [10], -0.145. For the same molecule, the composite z-score in experiment [12] is 0.0341. In addition, the z-score is -0.73 (inactive) in [2]; 0.329 (inactive) in experiment [3]; 0.626 (inactive) in experiment [4]; -0.0455 (inactive) in experiment [5]; -1.07 (inactive) in experiment [11]; 0.277 (inactive) in [13]. Moreover, the z-score in experiment [14] is 0.301 (inactive); in [15] it was -0.753 (inactive); in experiment [16], 0.797 (inactive); in experiment [17], -0.77; in experiment [18], -1.59 (inactive); in experiment [19], -4.95 (inactive). The molecule further had a z-score in experiment [20] of -1.99.

With `C=CCNC(=O)[C@H]1[C@@H]2C(=O)O[C@@H](c3ccccc3)[C@@H](c3ccccc3)N2[C@@H](c2ccc(OCCO)cc2)[C@]12C(=O)N(C(=O)OCCOC)c1ccc(C#Cc3ccc(OC)cc3)cc12`, the composite z-score in experiment [1] was found to be 0.209; in experiment [6], 0.51; in experiment [7], 0.152; in [8] it was 0.563; in experiment [9], 0.86; in experiment [10], 1.72. The same molecule displayed a composite z-score in [12] of 0.323. Besides, the z-score is -5.38 (inactive) in [2]; 0.054 (inactive) in [3]; -1.43 (inactive) in experiment [4]; -0.857 (inactive) in experiment [5]; 2.2 (inactive) in experiment [11]; 3.4 (inactive) in experiment [13]. The z-score was 1.31 (inactive) in experiment [14]; -0.0152 (inactive) in experiment [15]; 0.121 (inactive) in experiment [16]; 2.44 in experiment [17]; 1.19 (inactive) in [18]; 0.615 (inactive) in experiment [19]. For the same molecule, in experiment [20], the z-score is -0.0482.

(Values after PubChem BioAssay.)
